Experimental data as given in PubChem BioAssay.
Entries with a potency or affinity are not part of this list. Activity calls are given as the source filed them.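 How the source made its calls: active means a fitted half-maximal concentration no higher than twice the top valid tested dose, with signal falling as cells die; inconclusive means flat curve between -70% and -30%, or poor fit; inactive means the rest, including signal rising instead of falling.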

Test: viability loss in HeLa cells – cell-based, ATP luminescence, cherry-pick samples, cytotoxicity control, dose response (AID 687004);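 further: 0% = neutral control median and -100% = staurosporine 10 µM control median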
Settings: ATP luminescence (CellTiter-Glo), 48 h; series mostly up to 26 µM; activity change, negative = cytotoxicity: at the top concentration

| Compound | activity change, negative = cytotoxicity | outcome |
| --- | --- | --- |
| CN1C(=O)N[C@@H]2c3ccccc3O[C@@]1(C)[C@@H]2COC(=O)c1ccccc1 | 3.24% (inactive) | – |
| C[C@@H]1CN([C@H](C)CO)C(=O)c2cc(NC(=O)CCC(F)(F)F)ccc2O[C@@H](C)CCCCO[C@@H]1CN(C)C(=O)c1ccncc1 | 7.62% [at 23.5 µM] (inactive) | – |
| COc1ccccc1CNC(=O)C[C@@H]1C[C@H]2c3cc(NC(=O)Nc4ccccc4F)ccc3O[C@H]2[C@@H](CO)O1 | 5.33% (inactive) | – |
| O=C(NCC[C@H]1CC[C@H](NS(=O)(=O)c2ccc(F)cc2)[C@@H](CO)O1)c1ccc2c(c1)OCO2 | 0.674% (inactive) | – |
| O=C(NCc1ccc(F)cc1)C1C2C=CC3(CN(Cc4cccnc4)C(=O)C13)O2 (stereo not drawn) | 1.72% (inactive) | – |
| COc1ccccc1CNC(=O)C[C@@H]1C[C@@H]2c3cc(NC(=O)Nc4ccccc4F)ccc3O[C@@H]2[C@H](CO)O1 | -10.5% (inactive) | – |
| O=C(C[C@H]1C[C@@H]2c3cc(NC(=O)CC4CC4)ccc3O[C@@H]2[C@@H](CO)O1)NCc1cccc(F)c1 | 1.37% (inactive) | – |
| CCCNC(=O)C[C@H]1C[C@H]2c3cc(NC(=O)Nc4ccc(OC)cc4)ccc3O[C@H]2[C@@H](CO)O1 | 4.6% (inactive) | – |
| Cc1ccc(S(=O)(=O)N[C@@H]2CCCN(Cc3cccc(OCCO)c3)C2)cc1 | 9.54% [at 21 µM] (inactive) | – |
| COc1ccccc1CNC(=O)C[C@@H]1CC[C@@H]2[C@H](COC[C@@H](O)CN2Cc2ccccc2)O1 | -5.52% (inactive) | – |
| C[C@@H]1CN([C@@H](C)CO)C(=O)c2cc(NC(=O)CCN3CCOCC3)ccc2O[C@@H]1CN(C)Cc1ccc(C(=O)O)cc1 | 42.6% (inactive) | – |
| C[C@H]1CN([C@@H](C)CO)C(=O)c2cc(Br)cnc2O[C@@H]1CN(C)Cc1ccccn1 | 9.54% (inactive) | – |
| Cc1cc(C)c(NC(=O)C2CCCCN2C)c(C)c1 (stereo not drawn) | 3.11% (inactive) | – |
| COCC(=O)Nc1ccc2c(c1)C(=O)N(C)C[C@@H](OC)[C@H](C)CN(Cc1ccccc1)[C@@H](C)CO2 | -0.553% (inactive) | – |
| COc1ccc(-n2ncc3c(SCC(=O)OC(C)C)ncnc32)cc1 | -10.5% (inactive) | – |
| Cc1noc(C)c1S(=O)(=O)Nc1ccc2c(c1)C(=O)N([C@H](C)CO)C[C@@H](C)[C@H](CN(C)Cc1ccccc1)OCCCC[C@H](C)O2 | 1.67% (inactive) | – |
| O=C(NC1CCCC1)N1CCCCN2[C@H](CO)[C@@H](c3ccc(-c4cncnc4)cc3)[C@H]2C1 | 12.7% (inactive) | – |
| C[C@H](CO)N1C[C@H](C)[C@@H](CN(C)Cc2cccc(C(F)(F)F)c2)OCc2cnnn2CCCC1=O | -8.36% (inactive) | – |
| C[C@H](NC(=O)C[C@@H]1CC[C@@H]2[C@H](COC[C@@H](O)CN2C(=O)Nc2cccc(F)c2)O1)c1ccccc1 | 7.29% (inactive) | – |
| O=C(C[C@@H]1C[C@@H]2c3cc(NC(=O)Nc4ccc(F)cc4)ccc3O[C@@H]2[C@@H](CO)O1)NCC1CC1 | -1.09% [at 23.5 µM] (inactive) | – |
| C[C@@H]1CCCCO[C@H](CN(C)C(=O)c2ccccc2)[C@@H](C)CN([C@@H](C)CO)C(=O)c2cc(NC(=O)c3ccccc3)ccc2O1 | 1.88% (inactive) | – |
| Cc1ccc(NC(=O)[C@H](C)NC(=O)C2CCN(C(=O)[C@@H](N)C(C)C)CC2)cc1 | 8.24% (inactive) | – |
| Cc1ccc(C)c(NC(=O)C2(C)CCCN2C(=O)C(C)C)c1 (stereo not drawn) | – | inactive |
| Cc1noc(C)c1NC(=O)N(C)C[C@@H]1Oc2ccc(NC(=O)NC(C)C)cc2CC(=O)N([C@H](C)CO)C[C@H]1C | 27.1% (inactive) | – |
| COc1ccc(CN(C)C[C@@H]2Oc3ccc(NC(=O)Nc4ccc(F)cc4)cc3CC(=O)N([C@H](C)CO)C[C@H]2C)cc1 | 1.36% (inactive) | – |
| CC(C)CC#Cc1cnc2c(c1)C(=O)N([C@H](C)CO)C[C@@H](C)[C@@H](CN(C)C(=O)c1ccc3c(c1)OCO3)O2 | 19.3% (inactive) | – |
| CN1C(=O)c2cc(NS(C)(=O)=O)ccc2OC[C@@H]2O[C@@H](CC(=O)O)CC[C@H]21 | 28.2% (inactive) | – |
| C[C@@H]1CN([C@H](C)CO)C(=O)CCCn2cc(nn2)CO[C@@H]1CN(C)C(=O)CCCN(C)C | 13.4% (inactive) | – |
